FUS yeast rescue – qHTS for Suppressors of FUS Proteinopathy: Primary screen using FUS-linked yeast assay; 390,000 compounds, 0.24% hits; S. cerevisiae FUS-expressing, growth rescue, OD600, 24 h; Potency, µM (top dose mostly 76.6 µM), actives largely listed as activators;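 also: potency is read from the fitted curve at half-maximal effect; plate controls were DMSO vehicle for no effect and reference control for full effect; nearly all actives have a fitted effect of over 55% in size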
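Quantitative HTS measuring growth restoration of FUS-toxic yeast. Galactose-induced cells (OD 0.005) were exposed 24hr at 30C to compounds at several concentrations, then absorbance at 600 nm was recorded.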
TDP43 rescue – qHTS of TDP-43 Inhibitors; TDP-43 expressing yeast growth rescue, BacTiter-Glo, 24 h; Potency, µM (top dose mostly 46.1 µM), for the others: at the top dose growth rescue (activation), hits mostly activators; 410,000 compounds, 1.8% hits; also: potency is read from the fitted curve at half-maximal effect; % of control where 0% means no effect; nearly all actives have a fitted effect of over 50% in size
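In this qHTS, compounds that restore growth of yeast expressing TDP-43 appear as activators. Cells (OD600=0.02, galactose medium, raffinose-pregrown) are incubated with compound 24 hr at 30 deg C and growth is quantified by BacTiter-Glo.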
aSyn rescue – qHTS of alpha-syn Inhibitors. Yeast expressing alpha-synuclein, growth rescue, BacTiter-Glo, 24 h. Potency, µM (top dose mostly 46.1 µM), without a hit: top-dose growth rescue (activation), most hits filed as activators. 370,000 compounds, 0.14% hits. AID 652106, 2013; also: potency is read from the fitted curve at half-maximal effect; % of control where 0% means no effect; nearly all actives have a fitted effect of over 65% in size
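Screening used galactose-induced yeast with toxic alpha-synuclein levels, exposed to compound for 24 hr at 30 deg C. Cell growth, read with BacTiter-Glo luminescence, gave the measured signal.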
Abeta yeast res – qHTS for compounds that reverse cellular toxicity of Amyloid beta (A-beta) peptide in yeast: Primary Screen | yeast expressing A-beta42, growth rescue, OD600, 48 h; response scale: 0% DMSO, 100% iron-clioquinol control | Potency, µM (highest dose often 46.1 µM), actives largely listed as activators | 410,000 compounds, 0.063% hits | AID 1347071, 2019; also: potency is read from the fitted curve at half-maximal effect; nearly all actives have a fitted effect of over 55% in size
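Growth rescue measured by 600 nm absorbance after 48 h yeast culture at 30 C with compound. Values normalized between DMSO and an equimolar ferric chloride plus clioquinol control.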
LDHA inh – qHTS assay for inhibitors of human lactate dehydrogenase | L-lactate dehydrogenase A chain (Homo sapiens), P00338 | AID 1347041, 2019 | 480,000 compounds, 0.15% hits | purified LDHA, NADH/diaphorase-resazurin fluorescence; hits give low values | activity change, % (values are at about 110 or 230 µM); in the data active = activity change below about -30%; inconclusive = mostly about -25% to -30%;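 also: plate controls were DMSO wells for no effect and wells without enzyme for full effect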
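Resorufin fluorescence (ex540/em590), read at 0 and 20 min after diaphorase/resazurin addition, reports the NADH left after a 5 min room-temperature reaction of 2 nM human LDH5 with 0.06 mM NADH and 0.2 mM pyruvate.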
PTHR1 agonist – qHTS for PTHR1 Agonists: Primary Screen; Parathyroid hormone/parathyroid hormone-related peptide receptor (Homo sapiens), Q03431; HEK293 GP2 PTHR1 cells, GloSensor cAMP luminescence, 1 h; Potency, µM (highest dose often 115 µM), without a hit: top-dose activation, actives largely listed as activators; 410,000 compounds, 0.075% hits; also: potency is read from the fitted curve at half-maximal effect; nearly all actives have a fitted effect of over 55% in size
Target sequence (Q03431 whole entry, looked up): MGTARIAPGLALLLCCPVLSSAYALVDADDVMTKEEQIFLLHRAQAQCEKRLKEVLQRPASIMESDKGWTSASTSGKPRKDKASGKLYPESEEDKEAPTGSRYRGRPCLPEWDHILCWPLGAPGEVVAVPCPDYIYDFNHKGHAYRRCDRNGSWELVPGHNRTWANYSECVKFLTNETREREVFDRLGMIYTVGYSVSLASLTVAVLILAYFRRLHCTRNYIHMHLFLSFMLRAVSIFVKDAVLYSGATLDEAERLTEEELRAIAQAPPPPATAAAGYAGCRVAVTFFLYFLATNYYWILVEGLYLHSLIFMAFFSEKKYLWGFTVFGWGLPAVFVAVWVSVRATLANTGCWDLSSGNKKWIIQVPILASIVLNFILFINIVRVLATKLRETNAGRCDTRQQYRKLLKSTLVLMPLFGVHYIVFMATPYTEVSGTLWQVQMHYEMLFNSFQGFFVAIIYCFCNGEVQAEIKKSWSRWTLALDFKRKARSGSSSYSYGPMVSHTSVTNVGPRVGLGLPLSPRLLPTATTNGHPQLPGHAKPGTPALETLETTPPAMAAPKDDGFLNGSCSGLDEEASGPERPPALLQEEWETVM
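HEK-293-derived GP2 cells expressing PTHR1 and a GloSensor cAMP reporter, 3,000/well, plated overnight, given luciferin plus IBMX (each 0.5 mM as added) for 1 h at 37 °C, then compound for 1 h at 37 °C. Luminescence was read after 15 min at room temperature.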
* hit, by the source's call; i = inactive; ? = inconclusive; / = no result given; [ ] = another dose, or the depositor's remark. Compounds with a hit are over-represented: about 1.9% of the library has one in this group of screens. Unless noted, calls follow the shape of the dose curve; as a rule, active = well fitted curve in the direction sought with a large enough effect; inconclusive = small, poorly fitted or top-dose-only effect, or another doubt; inactive = no such curve, though single readings can be large; an effect the other way counts as inactive or inconclusive.

SMILES | FUS yeast rescue | TDP43 rescue | aSyn rescue | Abeta yeast res | LDHA inh | PTHR1 agonist
O=C(NCc1ccc(C(F)(F)F)cc1)c1ccc(-c2cccnc2)c2ccoc12 | ? | 13µM* | -5% | i | 2 | -32%
Cc1ccc(-c2nc(Cn3cnc4ccsc4c3=O)co2)cc1 | / | / | / | / | -2 | /
CCOC(=O)COc1nc(-c2ccco2)c2c(c1C#N)CCC2 | / | / | / | / | 6 | /
Cc1cc(C)cc(NC(=O)CCNC(=O)C2CCCC2)c1 | / | / | / | / | 6 | /
O=S(=O)(Nc1ccc(C(O)(C(F)(F)F)C(F)(F)F)cc1)c1ccc(Cl)c2nonc12 | i | 20µM* | -17% | i | -2 | -95%
CONC(=O)C(NC(=O)c1ccccc1F)C(C)C (stereo not given) | / | / | / | / | 2 | /
Fc1ccc(-c2ccc(CNCc3cccnc3-n3cccn3)o2)cc1 | / | / | / | / | -1 | /
CCn1nc(C(=O)Nc2nccs2)c2ccccc2c1=O | / | / | / | / | 2 | /
CC1(C(=O)NCc2cccc(C(F)(F)F)c2)CCN1Cc1ccc(-c2ccccc2)o1 (stereo not given) | i | -26% | 20µM* | i | 7 | -27%
CC(C)(C)OC(=O)N[C@@H](Cc1ccccc1)c1nnc(S(=O)(=O)Cc2cccc(F)c2)o1 | i | 5µM* | -8% | i | 0 | -16%[57.5 µM]
C/C(=N\NC(N)=S)C1C2C3CC4C5CC(C42)C1C53 (stereo not given) | i | 14µM* | 1% | ? | -2 | i
O=C(c1cc(-c2ccccc2Cl)nc2ccccc12)N1CCN(c2ccccc2O)CC1 | i | 20µM* | -18% | i | -3 | -19%
CCOC(=O)c1cnc(NCc2ccccc2)nc1C | i | 7.1µM* | / | i | 0 | -18%
Cn1c(=NN=Cc2ccccc2OCCO)sc2ccccc21 | i | 13µM* | 5% | i | 0 | -21%
Cc1cc2nc(-c3cccc(Cl)c3)c(Cc3cccc(Cl)c3)n2c(C)c1Br | i | ? | 3% | i | 0 | -29%
Cc1nc2ccc(C(=O)Nc3ccccc3Cl)cc2s1 | i | 11µM* | 0% | i | -4 | -41%
Cc1ccc(C)c2c1cc(C)c1nnc(SCc3ccccn3)n12 | i | 11µM* | / | i | 0 | i
CCCSc1ncc(Cl)c(C(=O)N2CCN(c3ccc(OC)cc3)CC2)n1 | ? | ? | / | i | 1 | -16%
Cc1ccccc1-c1noc(CN(C)C(C)c2cc3ccccc3o2)n1 (stereo not given) | / | / | / | / | 24 | /
CCN(CC)C(=O)CCCOc1ccc(Cl)cc1Cl | i | 13µM* | 16% | i | -4 | -34%
Cc1cccc(NC(=O)CSCC(=O)N(C)CCOc2ccc(Cl)cc2)c1 | i | 13µM* | -2% | i | -1 | -25%
CSc1cccc(NC(=O)c2ccc3c(c2)CCC3)c1 | / | / | / | / | 6 | /
COCCOc1ccc(C(=O)/C=C/c2cc(OC)c(OC)c(OC)c2)cc1 | / | / | / | / | 5 | /
COc1cc(NS(=O)(=O)c2ccc(NC(=O)c3ccc(OC)c(Br)c3)cc2)nc(OC)n1 | i | 9% | / | i | -50* | i
CC(OC(=O)c1cc2ccccc2[nH]1)C(=O)Nc1ccccc1 (stereo not given) | / | / | / | / | -11 | /
SMILES | FUS yeast rescue | TDP43 rescue | aSyn rescue | Abeta yeast res | LDHA inh | PTHR1 agonist
Cc1onc(-c2c(Cl)cccc2Cl)c1C(O)c1ccccc1 (stereo not given) | i | 11µM* | 28% | i | -4 | -21%
CCc1[nH]c(C(=O)N(CC)CCC(F)(F)F)c(C)c1C(=O)OC | / | / | / | / | 8 | /
CC(C)(Oc1ccc(Cl)cc1)C(=O)Oc1ccc(-c2ccc(C#N)cc2)cc1 | / | / | / | / | 7 | /
Cc1c(-c2ccc(F)cc2)nc(N)c(C#N)c1-c1cccs1 | i | ? | 1% | i | 0 | -35%
Cc1cccc(C)c1NC(=O)c1ccc2nc(CCc3ccccc3)oc2c1 | i | 13µM* | / | i | 3 | -34%
CC1(C(=O)OCC(=O)NCc2ccc(Cl)cc2)CC1(Cl)Cl (stereo not given) | / | 14µM* | 10% | i | -1 | -15%
COc1cc2c(C(=O)N3CCN(c4cc(Cl)ccc4C)CC3)cn(CC(C)C)c(=O)c2cc1OC | i | 6% | / | i | -4 | -5%
Cc1cccc(N2CCN(C(=O)c3cc4ccc5cccnc5c4[nH]3)CC2C)c1 (stereo not given) | ? | 8.9µM* | / | i | 2 | -35%
COCC(C)n1c(C)cc(C(=O)CSc2nnc(-c3ccncc3)n2-c2ccccc2)c1C (stereo not given) | / | / | / | / | 3 | /
COc1ccc(-n2c(C)cc(C3=NNC(=NC4CC4)SC3)c2C)cc1 | 16µM* | 25% | -8% | i | -12 | -5%
Cc1ccc(CNC(=O)CSc2c3c(nc4cc(Cl)ccc24)CCCC3)o1 | ? | 16µM* | -13% | i | 3 | -15%[57.5 µM]
CC(C)c1ccc(CN(C(=O)Cc2c[nH]c3ccccc23)C2CC2)cc1 | / | / | / | / | 5 | /
COc1ccc(-c2cc(C(=O)NCCO)c3ccccc3n2)cc1 | / | / | / | / | -4 | /
Cc1ccc2onc(CC(=O)N3CCN(c4cccc(Cl)c4)CC3)c2c1 | ? | 20µM* | / | i | -5 | -3%
Cc1nc2ccc(S(=O)(=O)N(CC(=O)N3CCCCC3)Cc3ccccc3)cc2s1 | / | / | / | / | 0 | /
COc1ccc([C@@H]2[C@@H](C(N)=O)C2(C#N)C#N)cc1 | / | / | / | / | 3 | /
O=C(CN1CCC(Cc2ccccc2)CC1)Nc1ccc2c(c1)OCCO2 | i | 3% | 0% | i | -11 | -14%[57.5 µM]
c1ccc2c(c1)ccc1ccccc12 | i | 0% | -3% | i | -11 | -17%
